# Results filed as inconclusive are left out. Values without a mark were called inactive. Active and inactive are the calls of the source. The call rests on the fitted dose curve; in most records, active means well fitted inhibition curve with a large enough effect; inconclusive means small, poorly fitted or top-dose-only effect; inactive means flat fitted curve, though single readings scatter.
# System: Zika virus NS2B-NS3 protease
# Experiment: Primary screen GU AMC qHTS for Zika virus inhibitors (AID 1347154); further: nearly all actives have a fitted effect of over 70% in size;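 on activity change, negative = inhibition: 0% = no-inhibitor control and -100% = no-enzyme control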
# Conditions: Zika NS2B-NS3 unlinked protease, AMC fluorogenic substrate; series mostly up to 54.1 µM; activity change, negative = inhibition: at the top concentration
# Method in brief: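 Unlinked Zika NS2B hydrophilic domain–NS3 protease complex at 25 nM in 10 mM Tris-HCl pH 8.0, 0.01% Tween 20, with an AMC peptide substrate. Fluorescence change (340/450 nm) over 15 min at room temperature, normalized to controls, fitted to 4-parameter Hill.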
# Potency means the concentration at half of the fitted maximal effect.
Compound,Potency,"activity change, negative = inhibition"
O=C(c1ccc(C=Cc2n[nH]c3ccccc23)cc1)N1CCNCC1,7.64 µM (active),
CC(C)(F)C[C@H](N[C@@H](c1ccc(-c2ccc(S(C)(=O)=O)cc2)cc1)C(F)(F)F)C(=O)NC1(C#N)CC1,,-0.85%
Nc1nc(Cl)nc2c1ncn2[C@@H]1O[C@H](CO)[C@@H](O)[C@H]1F,,6.33%
CC[C@@H]([C@H](C)O)n1ncn(-c2ccc(N3CCN(c4ccc(OCC5CO[C@@](Cn6cncn6)(c6ccc(F)cc6F)C5)cc4)CC3)cc2)c1=O (some centres undefined),,2.19%
O=C(NCCCCN1CCOCC1)c1cc2ccccc2o1,,13.6%
COc1ccc2cc1Oc1ccc(cc1)C[C@H]1c3cc(c(OC)cc3CCN1C)Oc1c(OC)c(OC)cc3c1[C@H](C2)N(C)CC3,inactive,
Cc1[nH]c(C=C2C(=O)Nc3ccc(S(=O)(=O)N(C)c4cccc(Cl)c4)cc32)c(C)c1C(=O)N1CCN(C)CC1,,7.48%
N[C@@H](CC(=O)N1CCn2c(nnc2C(F)(F)F)C1)Cc1cc(F)c(F)cc1F,,4.35%
CCOc1ccccc1N=Nc1c(C)[nH]n(-c2nc(-c3ccccc3)cs2)c1=O,,-0.557%
Cc1ccc(C2=Nc3ccc(Cl)cc3OC2)cc1,,-13.6%
COc1cc2ncn(-c3cc(OCc4ccccc4S(C)(=O)=O)c(C#N)s3)c2cc1OC,,-4.41%
Cc1cc(NC(=O)Nc2ccc(N(C)C)cc2)c2cc(F)cc(F)c2n1,,-1.41%
CC(C)C[C@@H](N)[C@H](O)C(=O)N[C@H](C(=O)N[C@H](C(=O)N[C@@H](CC(=O)O)C(=O)O)C(C)C)C(C)C,,-12.5%
CC(=O)OCC(=O)[C@@]12OC(C)(C)O[C@H]1C[C@H]1[C@@H]3C[C@H](F)C4=CC(=O)C=C[C@]4(C)[C@@]3(F)[C@@H](O)C[C@@]12C,,11.3%

# From PubChem BioAssay (NCATS)
